From PubChem BioAssay (NCATS)
Results filed as inconclusive are left out. Activity calls are given as the source filed them. The call rests on the fitted dose curve; in most records, active means well fitted curve in the direction sought with a large enough effect; inconclusive means small, poorly fitted or top-dose-only effect, or another doubt; inactive means no such curve, though single readings can be large; an effect the other way counts as inactive or inconclusive.

Tests used:
[1] = target: Glutathione peroxidase 1 (Homo sapiens) (UniProt P07203); assay: Primary qHTS Assay for Inhibitors of Recombinant Selenoprotein Glutathione Peroxidase 1 (GPX1) (AID 1845191); further: nearly all actives have a fitted effect of over 65% in size; on activity, negative = inhibition: on the % scale 0 is the no-effect control and ±100 the full control effect
Outline: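 GR-coupled readout: NADPH consumption tracked by fluorescence, ex 340/em 450 nm, at t=0 and after 15 min at RT. Final mix 10 nM GPX1, 1 mM GSH, 0.5 mM CHP, 0.5 mM NADPH, 100 nM GR, 0.01% BSA, following 30 min enzyme–compound preincubation.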

[2] = target: Phospholipid hydroperoxide glutathione peroxidase GPX4 (Homo sapiens) (UniProt P36969); assay: Primary qHTS Assay for Inhibitors of Recombinant Selenoprotein Glutathione Peroxidase 4 (GPX4) (AID 1845192); further: nearly all actives have a fitted effect of over 65% in size; on activity change, negative = inhibition: series mostly up to about 50 µM; on the % scale 0 is the no-effect control and ±100 the full control effect
Outline: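 Steps: GPX4 plus compound, 30 min RT; add GR/GSH/NADPH master mix; start with cumene hydroperoxide; read 340/450 nm fluorescence at 0 and 15 min. Finals were 200 nM GPX4, 1 mM GSH, 0.5 mM CHP, 0.5 mM NADPH, 100 nM GR.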

[3] = target: Luciferin 4-monooxygenase (Photinus pyralis) (UniProt P08659); assay: Primary firefly luciferase (FLuc) qHTS assay for identification of artifact compounds. (AID 1845220); further: nearly all actives have a fitted effect of over 60% in size;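 on activity change, negative = inhibition: series mostly up to about 54 µM; plate controls were DMSO vehicle for no effect and no enzyme for full effect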
Outline: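 D-luciferin and ATP (10 uM each, final) in Tris acetate buffer pH 7.6 were incubated with compounds for 15 min at room temperature. The reaction was started with 10 nM Photinus pyralis luciferase and luminescence read after 5 min. Percent inhibition was fitted to a 4-parameter Hill equation.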

[4] = Primary fluorescence-based thiol-reactive (MSTI) qHTS assay for identification of artifact compounds. (AID 1845221); further: nearly all actives have a fitted effect of over 65% in size; further: potency means the concentration at half of the fitted maximal effect;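 on activity change, negative = thiol reactive: series mostly up to about 54 µM; thiol-reactive compounds lower the probe fluorescence signal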
Outline: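 In PBS pH 7.4 with 2% DMSO, each compound met 4 uM MSTI for one hour at ambient temperature, shielded from light, before fluorescence detection.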

[5] = test system: Nanoluciferase (engineered Oplophorus gracilirostris luciferase); assay: Primary Nanoluciferase (NLuc) qHTS assay for identification of artifact compounds. (AID 1845222);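 further: series mostly up to about 54 µM; 0% = DMSO and -100% = no enzyme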
Outline: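 Diluted conditioned medium from NLuc-expressing S16 cells treated with compounds for 15 min at room temperature, then Nano-Glo substrate added; luminescence read after 5 min. Percent inhibition versus no-enzyme and DMSO controls fitted to 4-parameter Hill equation.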

[6] = Primary redox qHTS assay for identification of artifact compounds. (AID 1845223);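 further: 0% = DMSO and 100% = reference compound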
Outline: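 Redox-cycling detection via DTT (250 uM final) oxidation coupled to Amplex Red (25 uM)/HRP (250 mU/mL) in HBSS. 15 min preincubation plus 30 min after DTT, room temperature. Ex/Em 525/598 nm; 4-parameter Hill fit against DMSO and 10 uM DA3003.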

Chain of Glutathione peroxidase 1 (Homo sapiens) (P07203 whole entry, looked up): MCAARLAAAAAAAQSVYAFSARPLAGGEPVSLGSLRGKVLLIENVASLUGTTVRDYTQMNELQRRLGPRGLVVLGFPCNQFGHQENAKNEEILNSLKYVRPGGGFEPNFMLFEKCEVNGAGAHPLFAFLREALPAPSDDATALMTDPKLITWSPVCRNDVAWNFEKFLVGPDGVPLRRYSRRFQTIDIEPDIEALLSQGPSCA
Chain of Phospholipid hydroperoxide glutathione peroxidase GPX4 (Homo sapiens) (P36969 whole entry, looked up): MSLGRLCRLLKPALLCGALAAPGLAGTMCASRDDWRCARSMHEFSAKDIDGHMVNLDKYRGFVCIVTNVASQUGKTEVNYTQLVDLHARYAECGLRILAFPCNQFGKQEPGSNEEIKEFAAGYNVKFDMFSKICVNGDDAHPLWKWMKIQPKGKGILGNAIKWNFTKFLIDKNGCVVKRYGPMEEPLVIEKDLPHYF

CC(=O)OCC1=C[C@H](O)[C@@H]2C(C(=O)O)=CO[C@@H](O[C@@H]3O[C@H](CO)[C@@H](O)[C@H](O)[C@H]3O)[C@H]12
inactive: Potency [1] | Potency [2] | Potency [3] | Potency [4] | Potency [5] | Potency [6]

COc1cc(C2OCC3C(c4ccc(OC5OC(CO)C(O)C(O)C5O)c(OC)c4)OCC23)ccc1O (centres undefined)
inactive: Potency [1] | Potency [2] | Potency [3] | Potency [4] | Potency [5] | Potency [6]

COc1ccc(C[C@H](N)C(=O)N[C@H]2[C@@H](O)[C@H](n3cnc4c(N(C)C)ncnc43)O[C@@H]2CO)cc1
inactive: Potency [1] | Potency [2] | Potency [3] | Potency [4] | Potency [5] | Potency [6]

CCn1nnnc1NCc1ccc(C(C)C)cc1
inactive: Potency [1] | Potency [2] | Potency [3] | Potency [4] | Potency [5] | Potency [6]

C[C@@H]1CCC2C(C)(C)[C@H](O)CC[C@]2(C)[C@@]12Cc1c(O)cc3c(c1O2)CN(CCO)C3=O (some centres undefined)
inactive: Potency [1] | Potency [2] | Potency [3] | Potency [4] | Potency [5] | Potency [6]

CC(c1c[nH]c2ccccc12)C(O)C(=O)O (centres undefined)
active: Potency [4] 10.6 µM
inactive: Potency [1] | Potency [2] | Potency [3] | Potency [5] | Potency [6]

COc1cccc2c1CCC[C@H]2CN(C)CCc1ccc2ccoc2c1
inactive: Potency [1] | Potency [2] | Potency [3] | Potency [4] | Potency [5] | Potency [6]

C/C=C(\C)C(=O)O[C@@H]1CC2[C@@H](CC=C3C[C@@H](O[C@H]4C[C@H](OC)[C@H](O[C@H]5C[C@H](OC)[C@H](O[C@H]6C[C@H](OC)[C@H](O[C@H]7C[C@@H](OC)[C@H](O[C@@H]8O[C@H](CO)[C@@H](O)[C@H](O)[C@H]8O)[C@@H](C)O7)[C@@H](C)O6)[C@@H](C)O5)[C@@H](C)O4)CC[C@@]32C)[C@@]2(O)CC[C@H](C(C)=O)[C@@]12C (some centres undefined)
inactive: activity, negative = inhibition [1] -14% [at 9.52 µM] | activity change, negative = inhibition [2] -7.77% [at 9.73 µM] | activity change, negative = inhibition [3] 2.2% [at 11.6 µM] | activity change, negative = thiol reactive [4] 10.3% [at 11.5 µM] | activity, negative = inhibition [5] 4.8% [at 11.6 µM] | redox activity (% of DA3003) [6] -9.41% [at 11.5 µM]

COC(=O)[C@]12C(=O)C(C)=C(O)[C@@]1(C)C(C)=CC1[C@@]34CC[C@@H](OC(C)=O)C(C)(C)C3[C@H](C[C@]12C)OC4=O (some centres undefined)
inactive: Potency [1] | Potency [2] | Potency [3] | Potency [4] | Potency [5] | Potency [6]

CCC(=O)N[C@@H]1Cc2ccccc2[C@H](c2ccccc2)C1
inactive: Potency [1] | Potency [2] | Potency [3] | Potency [4] | Potency [5] | Potency [6]

CC1(C)CC2C(O)C3=C(CC(C)(O)C2C1)C(=O)OC3O (centres undefined)
inactive: Potency [1] | Potency [2] | Potency [3] | Potency [4] | Potency [5] | Potency [6]

O=C(O)c1n[nH]c2c1C[C@H]1C[C@@H]21
inactive: Potency [1] | Potency [2] | Potency [3] | Potency [4] | Potency [5] | Potency [6]

COc1c2c(c(C)c3c1C(=O)OC3)O[C@@]1(C)C[C@@H](O)[C@]34O[C@](OC)(CC[C@]3(C)[C@H]1C2)OC4(C)C
inactive: Potency [1] | Potency [2] | Potency [3] | Potency [4] | Potency [5] | Potency [6]

CCOC(=O)[C@H](CCc1ccccc1)CC1(C(=O)N[C@H]2CCc3ccccc3N(CC(=O)O)C2=O)CCCC1
inactive: Potency [1] | Potency [2] | Potency [3] | Potency [4] | Potency [5] | Potency [6]

C/C(=C\CCC(C)(O)c1ccc(C)cc1)C(=O)O (centres undefined)
inactive: Potency [1] | Potency [2] | Potency [3] | Potency [4] | Potency [5] | Potency [6]

O=C(/C=C/c1ccc(O)cc1)OCC1=C[C@@H](O)[C@@H]2C=CO[C@@H](O[C@@H]3O[C@H](CO)[C@@H](O)[C@H](O)[C@H]3O)[C@H]12
active: Potency [4] 5.82 µM
inactive: Potency [1] | Potency [2] | Potency [3] | Potency [5] | Potency [6]

CC1=CC(=O)C2C(C)(C)CCCC2(C)C12CCC1(COC(=O)C1)O2 (centres undefined)
active: Potency [4] 7.36 µM
inactive: Potency [1] | Potency [2] | Potency [3] | Potency [5] | Potency [6]

CC(=O)O[C@@H]1[C@H](O[C@@H]2O[C@H](CO)[C@@H](O)[C@H](O)[C@H]2O)[C@@H](O[C@@H]2O[C@@H](C)[C@H](O)[C@@H](O[C@@H]3O[C@H](CO)[C@@H](O)[C@H](O)[C@H]3O)[C@H]2O)[C@H](OC(=O)C23CCC4(C)C(=CCC5C6(C)CC(O)C(O[C@@H]7O[C@H](C(=O)O)[C@@H](O)[C@H](O)[C@H]7O)C(C)(C(=O)O)C6CCC54C)C2CC(C)(C)CC3O)O[C@@H]1C (some centres undefined)
inactive: outcome [1] inactive [at 9.52 µM] | activity change, negative = inhibition [2] 1.73% [at 9.73 µM] | outcome [3] inactive [at 11.6 µM] | activity change, negative = thiol reactive [4] 205% [at 11.5 µM] | activity, negative = inhibition [5] 0% [at 11.6 µM] | redox activity (% of DA3003) [6] 12.9% [at 11.5 µM]

C=CC(C)(O)CC/C=C(\C)C(=O)OCC1OC(OC2CCC3(C)C(CCC4(C)C3CC=C3C5CC(C)(C)C(O)CC5(C(=O)O)CCC34C)C2(C)C)C(O)C(OC2OC(CO)C(O)C(OC3OC(CO)C(O)C(OC4OC(COC5OC(CO)C(O)C(O)C5O)C(O)C(O)C4O)C3O)C2O)C1O (centres undefined)
inactive: outcome [1] inactive [at 9.52 µM] | outcome [2] inactive [at 9.73 µM] | outcome [3] inactive [at 11.6 µM] | activity change, negative = thiol reactive [4] 67.6% [at 11.5 µM] | activity, negative = inhibition [5] 4.87% [at 11.6 µM] | redox activity (% of DA3003) [6] 18.5% [at 11.5 µM]
